Reference: PubChem BioAssay (Tox21)
Records with an inconclusive call do not appear. Entries that show only a call come without a potency. Calls of active or inactive are those of the source. Calls come from the whole dose curve; as a rule, active = well fitted activation curve with a large enough effect in the repeat runs; inconclusive = weak or mixed curves; inactive = flat fitted curve, though single readings scatter.

Assay: A CellTox Green Cytotoxicity Assay to monitor cytotoxicity in HepG2 cells - 16 hour (AID 1224876); note: nearly all actives have a fitted effect of over 45% in size
Settings: CellTox Green fluorescence; series mostly up to 76.8 µM
Source text: National Center for Advancing Translational Sciences [NCATS]
NIH Chemical Genomics Center [NCGC]
U.S. Environmental Protection Agency [EPA]
National Institutes of Environmental Health Sciences [NIEHS]
National Toxicology Program [NTP]
Cell-based models are critical for drug discovery. Determining the natural cytotoxic effects resulting from test compounds is an essential research activity. A CellTox Green Cytotoxicity Assay to monitor cytotoxicity in real time of continues cell culture during 40 hours of the compound treatment was used to screen Tox21 10K library compounds in HepG2 cells. CellTox Green Cytotoxicity Assay is a nonlytic, homogeneous, biofluorescent method to measure cytotoxicity in cell culture after experimental manipulation. The assay system uses a proprietary asymmetric cyanine dye that is excluded from viable cells but preferentially stains the dead cell's DNA. […] Viable cells produce no appreciable increases in fluorescence. Therefore, the fluorescence signal produced by the binding interaction with dead cell DNA is proportional to cytotoxicity.
The mixture of HepG2 cell suspension and reagents were dispensed at 600cells/6 ul/well in 1536-well tissue culture treated black solid bottom plates using a Multidrop dispenser. After the assay plates were incubated at a 37 C/5% CO2 incubator for 5 hours, 23 nL of compounds dissolved in DMSO, positive and negative controls was transferred to the assay plate by a pintool work station. The plates were incubated at 37 C for 40 hours. The fluorescence intensity were measured at 0h, 8h, 16h, 24h, 32h and 40h time points using ViewLux plate reader during compound treatment.
Potency is the fitted concentration of half-maximal effect.

| SMILES | Potency |
| --- | --- |
| [Cl][Nd]([Cl])[Cl] | inactive |
| CCCCCc1ccco1 | inactive |
| CC/C=C\C/C=C\C/C=C\CCCCCCCC(=O)OCC | inactive |
| COc1ccc(-c2cc(=S)ss2)cc1 | inactive |
| O[C@@H](CNC[C@H](O)[C@H]1CCc2cc(F)ccc2O1)[C@@H]1CCc2cc(F)ccc2O1 | 16.9 µM (active) |
| SCCc1cnccn1 | inactive |
| CCN(CC)C(=O)/C(C#N)=C/c1cc(O)c(O)c([N+](=O)[O-])c1 | inactive |
| COc1cc(S(=O)(=O)Nc2ccccc2)c(OC)cc1N | inactive |
| CC1=CC[C@@]23C[C@@H]1C(C)(C)[C@@H]2CC[C@H]3C | inactive |
| COC(CC(C)CCCC(C)(C)O)OC (stereo not given) | inactive |
| CC(=O)Oc1cccc(O)c1 | inactive |
| CC12CC3CC(C)(C1)CC(N)(C3)C2 | inactive |
| Cc1cccc2sc(N)nc12 | inactive |
| CC(C)(C(=O)c1cccnc1)c1cccnc1 | inactive |
| CSSc1ccoc1C | inactive |
| COc1cc(NC(C)CCCN)c2ncccc2c1 (stereo not given) | inactive |
| CCN(CC)CCOc1ccccc1C(=O)CCc1ccccc1 | inactive |
| COc1ccc(/C=C/C(=O)c2ccc(OC)cc2OC)cc1 | inactive |
| Cc1cccc(C)c1NC(=O)c1cc(S(N)(=O)=O)c(Cl)cc1O | inactive |
| CCO[Si](C)(CCCOCC1CO1)OCC (stereo not given) | inactive |

| SMILES | Potency |
| --- | --- |
| CC(=O)c1ccc[nH]1 | inactive |
| CC[C@H]1OC(=O)[C@H](C)[C@@H](O[C@H]2C[C@@](C)(OC)[C@@H](O)[C@H](C)O2)[C@H](C)[C@@H](O[C@@H]2O[C@H](C)C[C@H](N(C)C)[C@H]2O)[C@](C)(O)C[C@@H](C)/C(=N\OCOCCOC)[C@H](C)[C@@H](O)[C@]1(C)O | inactive |
| ClC1=C(Cl)C1(Cl)Cl | inactive |
| CCCOC(=O)c1c(Cl)c(Cl)c(Cl)c(Cl)c1C(=O)OCCC | inactive |
| CC(C)C(=O)OCCOc1ccccc1 | inactive |
| CCOC(=O)Oc1ccc(CCNC(=O)[C@H](CCSC)NC(C)=O)cc1OC(=O)OCC | inactive |
| CCCCOC(=O)CCCCC(=O)OCCCC | inactive |
| CCCCCCCC(=O)OCCCCCC | inactive |
| COc1cc(C(C)=O)ccc1OCCCN1CCC(c2noc3cc(F)ccc23)CC1 | inactive |
| CCCCC(CC)COS(=O)(=O)O (stereo not given) | inactive |
| Cc1ccc(N(CCO)CCO)cc1 | inactive |
| Cc1oc(=O)oc1COC(=O)[C@@H]1N2C(=O)[C@@H](NC(=O)[C@H](N)c3ccccc3)[C@H]2SC1(C)C | inactive |
| OCC(CO)n1cnc(-c2ccc(F)cc2)c1-c1ccnc(Oc2ccccc2)n1 | inactive |
| CC(CN(CCN(CC(C)OCCO)CC(C)OCCO)CC(C)OCCO)OCCO (stereo not given) | inactive |
| O=[N+]([O-])c1ccc2ncccc2c1 | inactive |
| O=C(O)c1cccc(C[C@@H]2COc3ccc(OCc4nc5cc(F)ccc5s4)cc3[C@@H]2O)c1 | inactive |
| CC1=C2[C@@H]([C@H](C)CC[C@H]2/C=C(\C)C(=O)O)[C@H](O)C1 | inactive |
| CCCCCCCCCCCCCCCC(=O)OCC | inactive |
| CCc1ccc(C)cc1 | inactive |
| O=S(=O)(Cl)c1c(Cl)cccc1Cl | inactive |
